Activity calls are given as the source filed them. How the calls were made is not given here.

Chain of Pantothenate synthetase (Mycobacterium tuberculosis (strain ATCC 25618 / H37Rv)) (P9WIL5 whole entry, looked up): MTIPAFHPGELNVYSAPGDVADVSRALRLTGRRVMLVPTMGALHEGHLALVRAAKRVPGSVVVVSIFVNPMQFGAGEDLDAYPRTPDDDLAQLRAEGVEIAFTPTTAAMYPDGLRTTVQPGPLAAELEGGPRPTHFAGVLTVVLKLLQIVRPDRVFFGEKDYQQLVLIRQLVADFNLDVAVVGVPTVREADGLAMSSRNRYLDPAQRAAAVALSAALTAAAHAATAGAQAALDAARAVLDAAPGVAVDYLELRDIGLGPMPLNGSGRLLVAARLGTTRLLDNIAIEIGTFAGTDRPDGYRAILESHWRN

The experiment addresses Pantothenate synthetase (Mycobacterium tuberculosis (strain ATCC 25618 / H37Rv)) (UniProt P9WIL5). Put plainly: Recombinant Mtb pantothenate synthetase (PanC) inhibitors, coupled enzyme, confirmatory (AID 375).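 Further: 0% = full reaction with vehicle and 100% = no enzyme background.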 The following applies: coupled enzyme assay; at 10 µM, active compounds read high.
One may read the inhibition as the relative decrease from the control value, in per cent. As to `O=C(CSc1nnc(SCc2ccc(Cl)cc2)s1)N1CCN(C(=O)c2ccco2)CC1`, the inhibition was 7% (inactive).

As for `Cc1nnc2n(-c3ccccc3)c(=O)c3c4c(sc3n12)CCCC4`, the inhibition was 2% (inactive). The value for `Cc1ccc(C(=O)C2COC(=O)C2)cc1` (centres undefined) was 0% (inactive); that for `CN/C=C1\C(=O)C(C)(C)Oc2ccc3ccc(=O)oc3c21` was 9% (inactive). As for `O=C(C1CC1)N1CCc2cc(Br)cc(S(=O)(=O)N3CCOCC3)c21`, the figure is 3% (inactive); as for `CC(C)(C)OC(=O)N1CCOCCOCCN(C(=O)OC(C)(C)C)CCOCCOCC1`, 0% (inactive); as for `Cc1ccc(S(=O)(=O)N2CCCN(S(=O)(=O)C3CCS(=O)(=O)C3)CC2)cc1` (centres undefined), 2% (inactive). As for `Cc1nc2ccc(S(=O)(=O)NCC(=O)N(C)Cc3ccco3)cc2s1`, the figure is 0% (inactive); as for `OCc1nc2ccccc2n1CC(O)Cn1ccc2ccccc21` (centres undefined), 1% (inactive); as for `Clc1ccc(Nc2ncnc3c2cnn3-c2ccccc2)cc1`, 6% (inactive). Take `CC(=O)Nc1c(I)c(NC(C)=O)c(I)c(C(=O)O)c1I`: the inhibition was 1% (inactive).

As for `Nc1[nH]nc2nc(N3CCCC3)nc(-c3ccccc3)c12`, the inhibition was 0% (inactive). The value for `COc1ccc(N2CCN(C(=O)c3c(-c4ccccc4)noc3C)CC2)cc1` was 0% (inactive). The value for `COc1cc(-c2nc(-c3ccncc3)no2)cc(OC)c1OC` was 2% (inactive); that for `Fc1ccc(-c2nnc(CN3CCN(c4ncc(C(F)(F)F)cc4Cl)CC3)o2)cc1` was 0% (inactive); that for `COc1ccc(NC(=O)C(C)Oc2ccc(/C(C)=N\O)cc2)cc1` (centres undefined) was 0% (inactive). The value for `O=C(O)CCC(=O)Nc1ccc(S(=O)(=O)Nc2nccs2)cc1` was 0% (inactive); that for `O=C(c1ccco1)N1CCN(CCCCN2C(=O)c3ccccc3C2=O)CC1` was 5% (inactive); that for `CCc1nc(SCC(=O)NCc2ccco2)c2c3c(sc2n1)CCCC3` was 4% (inactive). In the case of `COc1ccccc1NC(=O)N1CCN(c2ccccc2F)CC1`, the inhibition was 0% (inactive). The value for `COc1ccc(C2c3c(-c4ccccc4O)n[nH]c3C(=O)N2CCc2ccc(OC)c(OC)c2)cc1` (centres undefined) was 0% (inactive); that for `CC1CCN(C(=O)Cn2c(=O)oc3ccccc32)CC1` was 0% (inactive).

As for `Nc1nc(-n2cnnc2)nn1-c1ccccc1`, the inhibition is 0% (inactive). The value for `Cc1ccc(-n2c(SCC3CCCCO3)nnc2-c2ccco2)cc1` (centres undefined) was 6% (inactive); that for `CC(=O)c1c(C)[nH]c(C(=O)NCc2cccs2)c1C` was 0% (inactive); that for `O=C(CC(CC(=O)c1ccccc1)C(=O)O)c1ccccc1` was 3% (inactive). For the molecule `CC(C)CNC(=O)c1ccccc1NC(=O)CN(c1ccc2c(c1)OCCO2)S(C)(=O)=O`, the inhibition is 0% (inactive). As for `Cc1ccccc1NC(=O)N1C2CCCC1CC(NC(=O)C1CC1)C2` (centres undefined), the figure is 14% (inactive); as for `O=C(CSc1nnnn1-c1ccccc1)Nc1ccc(Cl)cc1`, 0% (inactive). As to `Cc1ccc(NC(=O)CC2Nc3ccccc3NC2=O)cc1Cl` (centres undefined), the inhibition is 0% (inactive). `Nc1cc(=O)[nH]c(SCC(=O)Nc2ccc(Br)cc2)n1`: the inhibition was 2% (inactive).

As for `Cc1nn(-c2ccccc2)c2c1C(c1c(C)[nH]c(C#N)c1C)C(C#N)=C(N)O2` (centres undefined), the inhibition is 1% (inactive). As for `Cc1ccc(Cn2nnnc2CN2CCC(O)(c3ccccc3F)CC2)cc1`, the figure is 0% (inactive); as for `S=c1[nH]c2ccc(Cl)cc2[nH]1`, 9% (inactive); as for `CCCc1cc(C(=O)Nc2ccccc2C(=O)OC)no1`, 0% (inactive).

For `Clc1ccccc1OCCCCn1ccnc1`, the inhibition was 0% (inactive). Consider `COC(=O)c1ccccc1NC(=O)CC(NCc1ccccc1)C(=O)O` (centres undefined), for which the inhibition is 0% (inactive). As for `COc1ccc(N2C(=O)C(Cl)=C(Nc3c(C)n(C)n(-c4ccccc4)c3=O)C2=O)cc1`, the figure is 5% (inactive); as for `Cc1cc(Br)ccc1NC(=O)CCN1C(=O)c2ccncc2C1=O`, 0% (inactive).

Source of the values: PubChem BioAssay.
